Test results reported in PubChem BioAssay (NCI).
“And” between values parts separate entries of the source, which are not always exact repeats. Equal entries are not always repeated. The panel holds about 83,000 compounds, 20% with a hit somewhere; the sample as a whole holds those more often.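 Treatment: one concentration, 48 hours, 96-well format. Scoring: percent growth, with anything below 10 considered active.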 The source made the active and inactive calls.

Key:
Experiment in all cases: NCI-60 one-dose screen, 48 h (100 = growth as untreated, 0 = no growth, -100 = all killed)
[1] = system: DU-145 prostate; conditions: 10 µM unless noted
[2] = system: K-562 leukemia; conditions: 10 µM
[3] = system: MALME-3M melanoma; conditions: 10 µM
[4] = system: MDA-MB-231 breast; conditions: 10 µM
[5] = system: RXF 393 renal; conditions: 10 µM unless noted
[6] = system: SF-268 CNS; conditions: 10 µM
[7] = system: SF-295 CNS; conditions: 10 µM
[8] = system: SF-539 CNS; conditions: 10 µM
[9] = system: UACC-257 melanoma; conditions: 10 µM
[10] = system: M14 melanoma; conditions: 10 µM

CN(C)C(=S)SC(=S)N(C)C
growth [1]: 108% (inactive) and 104% (inactive)
growth [2]: 58% (inactive) and 75.7% (inactive)
growth [3]: 84.7% (inactive) and 85% (inactive)
growth [4]: 105% (inactive) and 122% (inactive)
growth [5]: 108% (inactive) and 109% (inactive)
growth [6]: 107% (inactive) and 95.8% (inactive)
growth [7]: 100% (inactive) and 101% (inactive)
growth [8]: 93.5% (inactive) and 101% (inactive)
growth [9]: 96.5% (inactive) and 77.5% (inactive)
growth [10]: 90.5% (inactive) and 93% (inactive)

CC1=CC(C)=Nc2ccc(Cl)cc2N1
growth [1]: 106% (inactive)
growth [2]: 90.3% (inactive)
growth [3]: 96.9% (inactive)
growth [4]: 110% (inactive)
growth [5]: 113% (inactive)
growth [6]: 98.9% (inactive)
growth [7]: 107% (inactive)
growth [8]: 100% (inactive)
growth [9]: 104% (inactive)
growth [10]: 102% (inactive)

Nc1nc(=S)c2ncn(C3OC(CO)C(O)C3O)c2[nH]1 (stereo not drawn)
growth [1]: 108% (inactive) and 23.2% (inactive)
growth [2]: 108% (inactive)
growth [3]: 170% (inactive) and 15% (inactive)
growth [4]: 105% (inactive) and 26.1% (inactive)
growth [5]: 108% (inactive) and -8.38% (active)
growth [6]: 101% (inactive) and 34.5% (inactive)
growth [7]: 109% (inactive) and 18.3% (inactive)
growth [8]: 107% (inactive) and 22.3% (inactive)
growth [9]: 98.9% (inactive) and 31.5% (inactive)
growth [10]: 109% (inactive) and 15.5% (inactive)

CC[N+](CC)=c1ccc2nc3c(cc(N)c4ccccc43)oc-2c1
growth [1]: -60% (active)
growth [2]: 1.13% (active)
growth [3]: -60.9% (active)
growth [4]: -71.5% (active)
growth [5]: -23.7% (active)
growth [6]: -54% (active)
growth [7]: -83% (active)
growth [8]: -79.7% (active)
growth [9]: -70.2% (active)
growth [10]: -56.9% (active)

O=C1C=C(O)c2ccccc2C1=O.[Ag]
growth [1]: 121% (inactive)
growth [2]: 83.5% (inactive)
growth [3]: 85.3% (inactive)
growth [4]: 89.2% (inactive)
growth [6]: 113% (inactive)
growth [7]: 97% (inactive)
growth [8]: 114% (inactive)
growth [9]: 76.2% (inactive)
growth [10]: 91.3% (inactive)

O=[N+]([O-])C1=C(c2ccccc2)SC=C(c2ccccc2)S1
growth [1]: 75.2% (inactive)
growth [2]: 72.7% (inactive)
growth [3]: 54.5% (inactive)
growth [4]: 69.3% (inactive)
growth [5]: 54.2% (inactive)
growth [6]: 97.9% (inactive)
growth [7]: 93.7% (inactive)
growth [9]: 51.3% (inactive)
growth [10]: 65.2% (inactive)

N=S(c1ccccc1[N+](=O)[O-])c1ccccc1[N+](=O)[O-]
growth [1]: 80.4% (inactive)
growth [2]: 1.79% (active)
growth [3]: 74.5% (inactive)
growth [4]: 91.4% (inactive)
growth [5]: 79% (inactive)
growth [6]: 90.2% (inactive)
growth [7]: 99.5% (inactive)
growth [8]: 39.2% (inactive)
growth [9]: 89.7% (inactive)
growth [10]: 60.2% (inactive)

OCC1OC(n2cnc3c(=S)nc[nH]c32)C(O)C1O (stereo not drawn)
growth [1]: 98.4% (inactive) and 51.9% (inactive)
growth [2]: 124% (inactive) and 41.6% (inactive)
growth [3]: 87.3% (inactive) and 53.3% (inactive)
growth [4]: 99.2% (inactive) and 61.9% (inactive)
growth [5]: 98.2% (inactive) and 70.2% (inactive)
growth [6]: 109% (inactive) and 53.9% (inactive)
growth [7]: 101% (inactive) and 41.7% (inactive)
growth [8]: 103% (inactive) and 31.8% (inactive)
growth [9]: 105% (inactive) and 52.7% (inactive)
growth [10]: 126% (inactive) and 32.4% (inactive)
